# Compound activity from PubChem.
# This is a sample that favours compounds with a hit; in the whole collection about 13% have one here.
# HCV inhibitor – inhibitors of hepatitis C virus infection | Huh7.5.1 HCVcc-Cre infection, luciferase reporter, 44 h | Potency, µM (highest dose often 41.8 µM), without a hit: at the highest dose activity change, negative = inhibition, most hits filed as inhibitors | 3.4% of 340,000 active | AID 651820; further: potency means the concentration at half of the fitted maximal effect
#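 Luciferase read-out (15 sec integration) after a 15 min room-temperature substrate step quantifies HCVcc-Cre infection. Cells, 1,000 per well, had compound added 4 h post-plating, then virus at ~0.5 moi, and were cultured 44 h.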
# Pf growth 96h – P. falciparum growth inhibition at 96 hours; P. falciparum luciferase reporter growth, 96 h; Potency, µM (top dose mostly 28.7 µM), for inactives: at the highest dose activity change, negative = inhibition, hits mostly inhibitors; 6.9% of 320,000 active; AID 504834; further: potency means the concentration at half of the fitted maximal effect
#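 Readout is luminescence from an integrated firefly luciferase in P. falciparum. Red cells, 2% hematocrit and 0.05% parasitemia final, were cultured with compound through two parasite generations (96 hours) at 37 C, 5% CO2.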
# HCMV inh – blocks human cytomegalovirus replication; HFF cells, HCMV-luciferase reporter, 72 h; hits give low values; activity change, negative = inhibition, % at 57.5 µM; 4.5% of 410,000 active; in the data active means activity change below about -60%; inconclusive means no clear call, values can overlap the other calls; inactive means above about -39%
#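 Steps: HFFs plated, 16 h 37C; compounds added; HCMV-luciferase added to MOI 1 PFU/cell; 72 h 37C; OneGlo reagent, 5 min room temperature; luminescence read, normalized to controls.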
# Pf growth 48h – inhibits P. falciparum growth in the first generation, 48 h; P. falciparum luciferase growth in erythrocytes, 48 h; Potency, µM (top dose mostly 28.7 µM), for the others: at the top dose activity change, negative = inhibition, usual class: inhibitors; 5.9% of 310,000 active; AID 504832; further: potency means the concentration at half of the fitted maximal effect
#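 Parasite viability was followed by luminescence of a genomically integrated firefly luciferase. Cultures held 0.1% parasitemia at 2% hematocrit (final), incubated under 5% CO2 at 37 C.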
# Numbers without * were called inactive; i = inactive; ? = inconclusive; . = no result given; + = active, no number; ! = repeats disagree. Unless noted, the call rests on the fitted dose curve; in most records, active means well fitted inhibition curve with a large enough effect; inconclusive means small, poorly fitted or top-dose-only effect, or another doubt; inactive means no such curve, though single readings can be large or run the other way. On the % scale 0 is the no-effect control and ±100 the full control effect.
SMILES,HCV inhibitor,Pf growth 96h,HCMV inh,Pf growth 48h
O=C1C=Cc2cccc3ccc(O)c1c23,?,.,-68*,.
Cc1ccc(C2=NN(S(=O)(=O)c3ccccc3)C(c3ccccc3O)C2)cc1 (configuration not stated),14µM*,?,?,?
OC(c1cccc(Cl)c1)c1nccc2ccccc12 (configuration not stated),-1%,?,-1,74%
Cc1nc(N2CCN(C(=O)CCC(=O)O)CC2)c2c(C)c(C)sc2n1,30%,27%,43,9%
CCOC(=O)c1sc(NC(=O)C(C)Oc2ccc(OC)cc2)c(C(=O)OCC)c1C (configuration not stated),.,.,-31,.
O=C1CCN(Cc2ccccc2)CCN1CCOc1ccccc1,?,85%,-77*,75%
COc1ccc(N2C(=O)C(=O)N(c3ccc(OC)cc3)P2(=O)N(CCCl)CCCl)cc1,9%,.,-75*,.
Fc1cccc(-c2oncc2-c2nnnn2-c2ccc(Cl)cc2)c1,6%,5%,-67*,2%
CC(=O)N1c2c(cc(Br)cc2S(=O)(=O)Nc2ccc(OC(F)(F)F)cc2)CC1C (configuration not stated),.,.,-82*,.
Cc1ccc2c(COn3nnc4ccc(S(=O)(=O)N(C)C)cc43)cc(=O)oc2c1C,11%,10µM*,19,4%
COc1ccc(NC(=O)CN2CCN(CC(=O)Nc3ccccc3Cl)CC2)c(OC)c1,-30%,15µM*,-28,.
CN1CCC(=C2c3ccccc3C(O)c3ccccc32)CC1 (configuration not stated),-6%,?,-13,2%
CCc1nnc2c3ccccc3nc(N3CCN(c4cc(C)ccc4C)CC3)n12,.,.,8,.
COc1ccc(C(CNC(=O)c2oc3c(Cl)cccc3c2C)N2CCCC2)cc1 (configuration not stated),?,10µM*,10,?
COC(=O)C1=C(C)NC(C)=C(C(=O)OCCN(C)Cc2ccccc2)C1c1cccc([N+](=O)[O-])c1 (configuration not stated),36%,2.1µM*,4,1.7µM*
CCCCCOc1ccc(C(O)C(CN2CCOCC2)c2ccccc2)cc1 (configuration not stated),-1%,-4%,-26,2.6µM*
N#Cc1ccc(C[C@H](C(=O)O)N2C(=O)c3ccc(C(=O)O)cc3C2=O)cc1,.,2%,.,6%
c1ccc(CCNc2ncnc3scc(C4COc5ccccc5O4)c23)cc1 (configuration not stated),13µM*,15µM*,-84*,.
CCN(CCCNC(=O)CNC(=O)c1nn(-c2ccc(OC)c(OC)c2)c(=O)c2ccccc12)c1ccccc1,-8%,?,-24,12µM*
COc1ccc(OC)c(NS(=O)(=O)c2ccc(N3CCCCS3(=O)=O)cc2)c1,.,.,-11,.
CCNC(=O)C1(C)CCCN(C(=O)COc2ccc(Cl)cc2Cl)C1 (configuration not stated),.,.,5,.
Cc1cccc(CN2CCC(CNC(=O)c3c(C)oc4ncnc(N5CCCCC5)c34)CC2)c1,.,.,-9,.
CCCCOCCCn1c(N)c(C(=O)OCCOC)c2nc3ccccc3nc21,-17%,10µM*,-1,?
O=C(CN1CCNCC1)Nc1ccccc1Cl,9%,?,14,.
CCCCN(CC)CCNC(=O)c1cc2c(=O)oc3ccc(C)cc3c2s1,.,.,5,.
SMILES,HCV inhibitor,Pf growth 96h,HCMV inh,Pf growth 48h
COc1cccc(NC(=S)NC(=O)/C=C/c2ccc(F)cc2)c1,-14%,-27%,70,4%
O=C(O)C1CC(c2cccc(Br)c2)=NO1 (configuration not stated),-2%,.,-32,3%
COc1ccccc1NS(=O)(=O)c1ccc(N/N=C(\C)C(C)C)c([N+](=O)[O-])c1,?,?,-61*,8.3µM*
C/C(=N\NC(=O)c1ccccc1)c1c(O)n(Cc2ccccc2)c(=O)[nH]c1=O,-14%,18%,14,34%
CCOC(=O)N1CCc2c(sc3c2c(=O)n(Cc2ccccc2)c(=O)n3CC(=O)Nc2ccccc2F)C1,.,.,-22,.
Cc1cc(C)n(-c2ccc(C(=O)OCC(=O)Nc3ccc(S(=O)(=O)N4CCCCC4)cc3)cc2)n1,8%,-23%,.,.
COc1ccc(-n2ncc3c(NC4CCCC4)ncnc32)cc1,.,.,4,.
CCc1cccc(NC(=O)c2cc(S(=O)(=O)N3CCCCCC3)cn2C)c1,.,.,11,.
CCOCCCn1c(C)nc2c(c1=O)c1nc3ccccc3nc1n2-c1ccc(C)cc1,10%,?,-29,0%
Cc1ccccc1N(CC(=O)NCCc1ccccc1)C(=O)c1ccc(N2CCCC2)nc1,?,?,13,10µM*
CC1=C(C(=O)Nc2ccccc2)C(c2ccco2)C(C#N)=C(SCc2ccccc2)N1 (configuration not stated),?,.,.,8.3µM*
CC(=O)Oc1c(C)cc(Cl)cc1C(=O)Nc1ccc([N+](=O)[O-])cc1Cl,?,31%,-98*,?
Cc1cc(C)c(Cn2c3ccccc3c3cnn(CC(=O)NCc4ccc(Cl)cc4)c(=O)c32)c(C)c1,.,.,17,.
CCOC(=O)c1sc(NC(=O)c2ccncc2)c(C#N)c1C,?,?,-68*,-13%
COc1ccc(C2CC(c3ccccc3)=NN2S(=O)(=O)c2ccccc2)cc1 (configuration not stated),13µM*,?,-40,?
O=C(NCC(c1ccco1)S(=O)(=O)c1cccs1)c1ccccc1 (configuration not stated),.,.,23,.
CCC(=O)N1CCN(c2nc(C)nc3sc(C)c(C)c23)CC1,?,?,-68*,2%
Cc1cccc(N2CCN(S(=O)(=O)c3ccc4c(c3)CC(=O)N4C)CC2)c1C,-13%,?,-2,9.3µM*
O=C(NCCS(=O)(=O)N1CCN(C(=O)c2ccco2)CC1)c1ccccc1,.,.,-79*,.
CC(C)Cc1nc(SCc2cccnc2)c2c(=O)n(C)c(=O)n(C)c2n1,10µM*,?,?,?
O=C1C2C3C=CC(C3)C2C(=O)N1c1nc2ccccc2s1 (configuration not stated),17%,8.3µM*,8,23%
CC(=O)N1c2c(cc(Br)cc2S(=O)(=O)N2CCN(C(=O)c3ccco3)CC2)CC1C (configuration not stated),5%,.,0,10µM*
CCCCN1CC(COCc2ccccc2)Oc2cccc(Oc3ccccc3)c2S1(=O)=O (configuration not stated),2.5µM*,.,1,.
CC(=O)c1ccccc1NC(=O)COC(=O)/C(=C/c1ccccc1)n1nnnc1C,-3%,2.1µM*,0,5.9µM*
O=C(O)c1cccc(NS(=O)(=O)c2ccc(-c3ccc(S(=O)(=O)Nc4cccc(C(=O)O)c4)cc3)cc2)c1,27%,5%,-72*,26%
CCN1CCN(c2ccc(S(=O)(=O)N3CCCCC3)cc2NC(=O)/C=C/c2cc(OC)ccc2OC)CC1,-1%,?,5,?
COc1ccccc1-c1nn2c(=O)cc(CN3CCN(C(=O)Nc4ccc(C)cc4Cl)CC3)nc2s1,.,.,5,.
O=C(NCc1ccc(F)cc1)c1cc2ccccn2n1,-8%,3.7µM*,-2,20%
COc1ccccc1N1CCN(C(=O)C2CCN(S(=O)(=O)c3cn(C)cn3)CC2)CC1,.,.,-20,.
COc1ccc(C(=O)Nn2c(C)nc3ccccc3c2=O)c(OC)c1,15%,1.2µM*,40,22%
